Only some compounds are listed: those with a hit (about 2.9% of all), similar ones and a draw of the others.
D3 antag – qHTS of D3 Dopamine Receptor Antagonist: qHTS; AID 652054, 2013; D3R cells, DiscoveRx beta-arrestin luminescence, antagonist mode; active compounds read low; max response, negative = inhibition, %; D(3) dopamine receptor (Homo sapiens), P35462; actives 2.5% (n = 360,000); in the data active = max response below about -50%; inconclusive = no clear call, values can overlap the other calls
Target sequence (P35462 whole entry, looked up): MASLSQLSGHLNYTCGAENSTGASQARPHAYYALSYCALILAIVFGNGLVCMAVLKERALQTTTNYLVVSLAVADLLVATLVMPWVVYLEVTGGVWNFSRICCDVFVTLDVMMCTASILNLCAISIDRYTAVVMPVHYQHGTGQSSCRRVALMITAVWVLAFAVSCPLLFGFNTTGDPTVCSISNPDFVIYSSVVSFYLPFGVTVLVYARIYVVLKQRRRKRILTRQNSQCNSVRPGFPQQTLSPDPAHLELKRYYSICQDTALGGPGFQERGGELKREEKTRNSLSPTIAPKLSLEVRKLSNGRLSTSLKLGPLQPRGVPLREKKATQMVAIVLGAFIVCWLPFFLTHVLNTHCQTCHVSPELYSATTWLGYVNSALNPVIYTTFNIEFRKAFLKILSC
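Cells plated overnight at 1500 cells/well, then exposed to library compounds with dopamine controls for 90 minutes at 37 degrees C. DiscoveRx reagent added for 30–60 minutes at room temperature; luminescence read, quantitative HTS format.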
a7 integrin act – qHTS for Activators of Integrin-Mediated Alleviation for Muscular Dystrophy | Potency, µM (top dose mostly 38.3 µM), hits mostly activators | alpha7betagal myoblasts, beta-gal FDG fluorescence, 48 h | AID 624291, 2012 | actives 0.064% (n = 350,000); active = well fitted activation curve with a large enough effect; inconclusive = small, poorly fitted or top-dose-only effect; inactive = no such curve, though single readings can be large or run the other way; also: nearly all actives have a fitted effect of over 60% in size
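Alpha7betagal+/- myoblasts (passage 13) were plated 16-24 hr, then exposed to compounds (1:260 dilution of DMSO stock) for 48 hours at 37C. After MPER lysis, β-galactosidase reporter activity was read as FDG fluorescence (ex 480/em 540) after 30 minutes.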
D3 ag – qHTS of D3 Dopamine Receptor Agonist: qHTS; D3R DiscoveRx beta-arrestin cells, luminescence, 90 min; actives 0.58% (n = 410,000); max activation, %; in the data active = max activation above about 30%
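Agonist mode: compounds and dopamine controls were applied to plated cells for 90 min at 37 degrees C after an overnight attachment at 1500 cells/well. Luminescent read-out followed 30 - 60 minutes at room temperature with DiscoveRx detection reagent.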
Of the large screens only hits and unclear results are named; the others gave an inactive call; ! = not confirmed by another sample.

CCC1(C)OC(=O)NN(c2ccc(C)cc2)C1(C)O (stereo unspecified)	none
Cc1ccc(C)c(S(=O)(=O)/N=C2\C=C(NS(=O)(=O)c3ccccc3)C(=O)c3ccccc32)c1	D3 antag inconclusive
CC(C)NC(=O)Cn1c(=O)nc(-c2ccccc2)c2ccccc21	none (no result: D3 antag, a7 integrin act)
c1ccc(Nc2nc(N3CCOCC3)nc(N3CCOCC3)n2)cc1	D3 antag inconclusive
Cc1ccccc1N1CCN(Cc2ccc([N+](=O)[O-])o2)CC1	none
Cc1ccccc1Cn1nc(C)c(NC(=O)c2ccccc2)c1C	none
CCC(c1nnnn1Cc1ccccc1)N1CCN(c2ccc(OC)cc2)CC1 (stereo unspecified)	none
O=C(O)CCSCc1ccccc1F	none
CC(=O)N1CCCc2cc(S(=O)(=O)N3CCN(C4CCCCC4)CC3)ccc21	D3 antag -56
Oc1ccc(C[C@H]2CNC(=S)N2C[C@H]2CCCN2C[C@H](Cc2ccccc2)N2C[C@H](Cc3ccc(O)cc3)N(CCc3ccccc3)C2=S)cc1	none (no result: a7 integrin act)
Cc1cccc(N2CCN(C(=O)C3CCN(c4ncnc5c4nc4n5CCCCC4)CC3)CC2C)c1 (stereo unspecified)	D3 ag 35!
COc1ccc(-n2nnnc2SCC(=O)NC2CCCC2)cc1OC	none
CCCCC(c1nnnn1CCOC)N1CCN(C(=O)c2ccco2)CC1 (stereo unspecified)	none
OC1(c2ccc(Cl)cc2)CCN(Cc2cn[nH]c2-c2ccccc2)CC1	D3 antag -98
CC(C)C[C@H]1CNC(=O)C(=O)N1C[C@H](C)NC(=O)Cc1ccccc1	D3 antag -52
COc1ccc(NC(=O)CCC(=O)Nc2ccc3nc(N4CCOCC4)cc(C)c3c2)c(OC)c1	none
Cc1ccc(C)c(OCc2cc(C(=O)N3CCN(c4ccccc4C)CC3C)no2)c1 (stereo unspecified)	none
Nc1nnc(CC(=O)N/N=C\c2cc([N+](=O)[O-])ccc2O)s1	none
COc1ccccc1CNC(=O)c1cc2ccccc2o1	none
CCCCCCSc1ccc(-c2nc3cnccn3c2NCCCC)cc1	D3 ag 63
CCC(=O)N1CCCc2cc(S(=O)(=O)N3CCN(C4CCCCC4)CC3)ccc21	none
CC(=O)NC(CC(=O)NC(C)c1ccc(Cl)cc1Cl)c1ccccc1 (stereo unspecified)	D3 antag -50.7
COc1ccc(N=Nc2cc(C)c(O)c(CN3CCCCC3)c2)cc1	none
O=S(=O)(c1ccc(F)cc1)N1CCN(C(=S)NCCc2ccccc2)CC1	none
CCOc1ccc(C(=O)NCCc2sc3nc(-c4ccc(Cl)cc4)nn3c2C)cc1OCC	none (no result: D3 antag, a7 integrin act)
CCOC(=O)/C=C1\CN(Cc2ccc(OC)cc2)S(=O)(=O)c2ccccc21	none
COc1ccc(C(=O)NC(=S)Nc2ccccc2F)cc1	none
NS(=O)(=O)c1ccc(N/N=C/C=C/c2ccccc2[N+](=O)[O-])cc1	none
COC(=O)C(NC(=O)c1ccccc1C)(Nc1ncc(S(=O)(=O)c2ccc([N+](=O)[O-])cc2)s1)C(F)(F)F (stereo unspecified)	D3 antag -77
O=C(Nc1ccc2oc(-c3cccc(Cl)c3Cl)nc2c1)c1cccc(Br)c1	none (no result: D3 antag, a7 integrin act)
CN(C)c1ccc2c3c(ccc(N(C)C)c13)C(=O)OC2	none
CN(C)CCNc1nc2c(c(=O)[nH]c(=O)n2C)n1CCCc1ccccc1	D3 antag -76.1
O=C(CCC(=O)N1CCOc2ccccc21)NCCCN1CCOCC1	none
Cc1ccc(NC(=S)NC2CCN(Cc3ccccc3)CC2)c(C)c1	D3 antag inconclusive
COc1c(Cl)cnn(-c2ccc(C)cc2)c1=O	none
CCCN1CCN(CCNC(=O)Nc2ccccc2Cl)CC1	D3 antag -77
CCN1CCCC1CNC(=O)c1ccccc1Cl (stereo unspecified)	none
O=C(CN1CCN(c2ccccc2O)CC1)NC(c1ccccc1)c1ccccc1	D3 antag -56
CC1(Oc2cccc(F)c2)CCN(Cc2ccc3ccccc3c2)C1 (stereo unspecified)	D3 antag -117.2 (no result: a7 integrin act)
CON(C)C(=O)CCC1CCCN1C(=O)OC(C)(C)C (stereo unspecified)	none
O=C(CN1CCCCC1)NNC(=O)c1cccc(Br)c1	D3 antag -80.3
O=[N+]([O-])c1cccc(C=Nc2cccc3ccccc23)c1O	none
CC1CCN(C(=O)NC(=O)c2ccccc2)CC1	none
CC1([N+](=O)[O-])COC2(CCCCC2)OC1	D3 antag -50, D3 ag 83
CCCCC1=CC2=C(c3ccco3)C(=O)C(C)(OC(=O)c3ccc(OC)cc3)C(=O)C2=CN1CCCCO (stereo unspecified)	none
COc1cc(OC)cc(-n2nnnc2SCC(=O)NC2CCCC2)c1	D3 antag -71
Cc1ccc(NC(=O)c2ccc(NCCCN3CCC(C)CC3)c([N+](=O)[O-])c2)cc1F	D3 antag -65.1
Cc1ccc(NC(=S)NCCO)c(C)c1	D3 antag -56
N#Cc1c(-c2cccc(Cl)c2)[nH]c(=S)[nH]c1=O	none
Cc1c2cnn(-c3ccccc3)c(=O)c2c(C)n1CC(=O)NCc1ccccc1	none (no result: D3 antag, a7 integrin act)
COc1ccccc1N1CCN(CC(O)COc2cccc3ccccc23)CC1 (stereo unspecified)	D3 antag -99 (no result: a7 integrin act)
S=C(NCCc1ccccc1)NC1CCC(NC(=S)NCCc2ccccc2)CC1 (stereo unspecified)	none
Oc1ccc(/C=N/Nc2ncnc3c2ncn3Cc2ccccc2)cc1O	none
COc1ccc(-c2ccc(C(=O)O)c(=O)[nH]2)cc1	none
Cc1c(Cl)cccc1NC(=O)CN1C(=O)COc2ccc(S(=O)(=O)N3CCCCCC3)cc21	none (no result: D3 antag, a7 integrin act)
Cc1ccccc1C(=O)NC1CCN(Cc2nnnn2C2CCCC2)CC1	D3 antag inconclusive
COc1ccccc1N1CCN(CCCNc2cc(=O)n(C)c(=O)n2C)CC1	D3 antag -62
CNCCCC12CCC(c3ccccc31)c1ccccc12	D3 antag -77! (no result: D3 ag)
COc1ccccc1[C@H]1C(c2ccc(F)cc2)=NN(c2ccccc2)[C@@H]1CO	none
O=C(CNC(=O)c1nc[nH]c1C(=O)N1CCc2ccccc2C1)OCc1ccccc1	D3 ag 40
C/C(=N\NC(=S)NCc1ccccc1)c1ccc2c(c1)OCCO2	none
CCN(CC)CCCNC(=O)/C(=C\c1cccn1C)NC(=O)c1cccs1	none
CS(=O)(=O)c1ncc(Cl)c(C(=O)Nc2ccc(OC(F)F)cc2)n1	D3 antag -152
O=C(CSc1nnc(-c2ccncc2)n1-c1ccc(Cl)cc1)NCc1cccs1	none
